Reference: PubChem BioAssay
Unmarked numbers belong to inactive results. The rule behind the calls is not given here.

The compounds below were run against Pantothenate synthetase (Mycobacterium tuberculosis (strain ATCC 25618 / H37Rv)) (UniProt P9WIL5) (assay: Coupled enzyme confirmation of inhibitors against recombinant Mtb PanC (AID 375;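 note: 0% = full reaction with vehicle and 100% = no enzyme background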)). Conditions: coupled enzyme assay; at 10 µM, stronger effect = higher value.
Pantothenate synthetase (Mycobacterium tuberculosis (strain ATCC 25618 / H37Rv)), sequence (P9WIL5 whole entry, looked up): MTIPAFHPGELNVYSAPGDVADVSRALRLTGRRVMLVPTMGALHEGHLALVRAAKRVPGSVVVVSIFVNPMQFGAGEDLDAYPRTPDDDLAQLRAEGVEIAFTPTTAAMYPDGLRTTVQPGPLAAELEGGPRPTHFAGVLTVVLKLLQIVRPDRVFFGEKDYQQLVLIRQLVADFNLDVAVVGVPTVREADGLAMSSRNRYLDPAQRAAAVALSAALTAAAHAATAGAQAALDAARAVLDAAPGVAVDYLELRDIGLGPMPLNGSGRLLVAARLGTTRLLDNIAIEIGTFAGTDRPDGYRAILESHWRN

Row | SMILES | inhibition [%]
1 | Cc1cc(C(=O)Nc2cccnc2)no1 | 0
2 | COc1ccccc1NS(=O)(=O)c1ccc(NC(=O)c2nc3ncccn3n2)cc1 | 0
3 | CCc1ccc(NC(=O)CS(=O)CC(=O)NC(C)CCc2ccco2)cc1 (stereo not given) | 2
4 | CCOc1ccc(C2/C(=C(/O)c3ccccc3)C(=O)C(=O)N2CCCN(C)C)cc1OC (stereo not given) | 0
5 | Cc1ccc(C)c(N2CCN(C(=O)C3CCN(S(=O)(=O)c4c(C)noc4C)CC3)CC2)c1 | 4
6 | CC1(C)Cc2c(C#N)c(SCCC#N)nc(N3CCOCC3)c2CS1 | 0
7 | COc1ccccc1N(CC(=O)NCc1ccccn1)S(C)(=O)=O | 0
8 | CCCCOC(=O)Cn1c(=N)n(CCN2CCOCC2)c2ccccc21 | 0
9 | O=C(CN1C(=O)CCS(=O)(=O)c2ccccc21)Nc1cccc(F)c1 | 5
10 | CC(C)CN(CC(C)C)C(=O)C12CCC(C)(C(=O)C1)C2(C)C (stereo not given) | 3
11 | O=C(NCCCN1CCOCC1)c1cc(-c2ccc(O)cc2)on1 | 0
12 | COc1ccc(OC)c(C2=NOC(C(=O)Nc3cc(C)nn3-c3ccccc3)C2)c1 (stereo not given) | 0
13 | CCC1(NC(C)=O)CC2CC1CC2NC(C)=O (stereo not given) | 0
14 | CCCCCc1c(C)nc(SCC(=O)O)[nH]c1=O | 0
15 | COc1ccc(S(=O)(=O)N2CN(Cc3ccco3)c3nc4ccccc4nc32)cc1 | 0
16 | CCOc1ccc(NC(=O)CN(c2cc(C)cc(C)c2)S(=O)(=O)c2c(C)noc2C)cc1 | 7
17 | O=S(=O)(NC1CCCC1)c1ccc(S(=O)(=O)N2CCc3ccccc32)cc1 | 0
18 | Clc1ccc(Cl)c(-c2ccc(/C=N/c3ncn[nH]3)o2)c1 | 4
19 | Cc1cccc(CN2CCC(CNC(=O)C3CCCN(S(=O)(=O)c4cnc[nH]4)C3)CC2)c1 (stereo not given) | 0
20 | COc1cc(NC(=O)c2cc(OC)c(OC)c(OC)c2)c(OC)cc1NC(=O)CN1CCCCC1 | 1

Row | SMILES | inhibition [%]
21 | CCOCCCNc1ncnc2c1[nH]c1ccccc12 | 0
22 | CN(C)CCCN1c2ccccc2Sc2ccccc21 | 0
23 | COc1cc2c(cc1OC)CN(C(=O)CSc1nnc3scc(-c4ccccc4)n13)CC2 | 0
24 | CCOc1cc(CN2CCN(C(=O)c3ccco3)CC2)ccc1OC | 9
25 | Cc1ccc(NCC(O)C(O)C(O)CO)cc1C (stereo not given) | 0
26 | COc1cc2nc(C3CCC3)n(NC(=O)C3CCCC(OC)C3)c(=O)c2cc1OC (stereo not given) | 2
27 | OC(CCN1CCOCC1)(c1ccc(Cl)cc1)C1CCCCC1 (stereo not given) | 0
28 | COc1ccc(CCNC(=O)c2nc3ncccn3n2)cc1OC | 0
29 | Cc1ccc(F)cc1NC(=O)Cc1nn(C)c(=O)c2ccccc12 | 1
30 | Cc1nc2cccc(C(=O)NC3CCCCC3)c2o1 | 0
31 | CC1=CC=CC2=NC(=O)CC(C)(C(=O)N(CC(=O)NC(C)C)C3CCCC3)N12 (stereo not given) | 4
32 | c1ccc(-c2ccc(-c3ccccn3)nn2)nc1 | 8
33 | Cc1nn(-c2ccccc2)c(C)c1/C=N/O | 0
34 | O=C(Nc1ccc(N2CCOCC2)cc1)C1CC1 | 0
35 | Fc1ccc(-c2ccc(-c3nn4c(-c5ccco5)nnc4s3)o2)cc1 | 14
36 | CCOc1ccc2nc(NC(=O)CSc3nnnn3C3CCCCC3)sc2c1 | 1
37 | O=C(CSc1nnc(-c2ccc(Br)o2)n1Cc1ccccc1)c1ccccc1F | 2
38 | CCOC(=O)CSc1nnc(CCc2nc3ccccc3[nH]2)n1C | 10
39 | CC12CCC(C(=O)N3CCN(C(=O)C45CCC(C)(C(=O)O4)C5(C)C)CC3)(OC1=O)C2(C)C | 0
40 | O=C1CC(c2ccco2)CC(O)=C1C=NCCN1CCNCC1 (stereo not given) | 0
